FUS suppressor – FUS proteinopathy suppression in yeast | 390,000 compounds, 0.24% hits | AID 1347120 | Potency, µM (series often up to 76.6 µM), most hits filed as activators | S. cerevisiae FUS-expressing, growth rescue, OD600, 24 h; also: nearly all actives have a fitted effect of over 55% in size
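Compound concentration series was pinned onto galactose-induced FUS-expressing yeast seeded at OD 0.005. Plates sat 24hr at 30C; absorbance at 600 nm gave growth. DMSO served as background control.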
Chronic BCR inh – inhibitors of chronic active B-cell receptor signaling | Potency, µM (top dose mostly 46.1 µM), most hits filed as inhibitors | ABC-DLBCL IkBa-CBG/CBR reporter, luminescence ratio, 4 h | 340,000 compounds, 0.05% hits; active = well fitted inhibition curve with a large enough effect in the signal ratio, with a control signal flat, not every such curve was filed as active; inconclusive = small, poorly fitted or top-dose-only effect, or effect the other way, or a change in a side signal; the % refers to the signal ratio
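Compounds up to 46 uM were incubated four hours with TMD8 cells whose green CBG68 luciferase is fused to IkappaBalpha; red CBR luminescence normalised the signal, and concentration-effect curves were fitted to fusion, red and ratio data.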
uPA generation – blocks generation of uPA at the cell surface. cell surface uPA generation assay, qHTS. 330,000 compounds, 0.31% hits. AID 540303. Potency, µM (highest dose often 38.3 µM), usual class: inhibitors; active = well fitted inhibition curve with a large enough effect; inconclusive = small, poorly fitted or top-dose-only effect; inactive = no such curve, though single readings can be large or run the other way; tested in mouse RAW 264.7 cells; also: nearly all actives have a fitted effect of over 55% in size
Abeta rescue – compounds reversing amyloid beta toxicity in yeast; yeast expressing A-beta42, growth rescue, OD600, 48 h; response scale: 0% DMSO, 100% iron-clioquinol control; Potency, µM (highest dose often 46.1 µM), actives largely listed as activators; 410,000 compounds, 0.063% hits; also: nearly all actives have a fitted effect of over 55% in size
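Yeast growth medium received pinned compounds, then yeast cells expressing toxic A-beta were added; plates incubated at 30 C for 48 hr. Growth read as absorbance at 600 nm, normalized to DMSO and equimolar FeCl3 plus clioquinol controls.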
TDP43 rescue – TDP-43 toxicity inhibition in yeast | TDP-43 expressing yeast growth rescue, BacTiter-Glo, 24 h | Potency, µM (titrated, usually from 46.1 µM), actives largely listed as activators | 410,000 compounds, 1.8% hits; also: nearly all actives have a fitted effect of over 50% in size
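Yeast expressing TDP-43 (pregrown in raffinose, seeded at OD600=0.02 in galactose medium) exposed to compounds 24 hr at 30 deg C. Growth read by BacTiter-Glo luminescence; rescue of toxicity appears as increased signal.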
aSyn rescue – rescues yeast growth from alpha-synuclein toxicity; AID 652106; Potency, µM (highest dose often 46.1 µM), actives largely listed as activators; Yeast expressing alpha-synuclein, growth rescue, BacTiter-Glo, 24 h; 370,000 compounds, 0.14% hits; also: nearly all actives have a fitted effect of over 65% in size
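Galactose-induced alpha-syn yeast (OD600=0.02, raffinose-pregrown) + pinned cpd, 24 hr, 30 deg C; growth by BacTiter-Glo luminescence. Growth restoration scores as activation.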
A number is an active result; - = inactive; ? = inconclusive; . = not tested or not shown; [ ] = dose if it differs, or a comment. A selection: hits, their analogues and other compounds. The true share with any hit is near 2.3%. Unless noted, calls follow the shape of the dose curve; as a rule, active = well fitted curve in the direction sought with a large enough effect; inconclusive = small, poorly fitted or top-dose-only effect, or another doubt; inactive = no such curve, though single readings can be large; an effect the other way counts as inactive or inconclusive.

SMILES	FUS suppressor	Chronic BCR inh	uPA generation	Abeta rescue	TDP43 rescue	aSyn rescue
CCCCCn1c(=O)[nH]c2cc(C(=O)NCc3ccc(Cl)cc3)ccc2c1=O	-	.	.	-	-	.
O=C1CCc2cc(S(=O)(=O)NCCC(=O)N3CCN(c4cccc(Cl)c4)CC3)ccc2N1	-	-	.	-	-	-
CC(Oc1ccc2c3c(c(=O)oc2c1)CCCC3)C(=O)NCCCn1ccnc1 (stereo unspecified)	-	-	-	-	-	-
O=C(Nc1ccc2c(c1)OCCO2)c1c(F)cccc1F	-	-	?	-	-	-
CCOC(=O)N1CCN(c2c(-c3ccc(C(C)C)cc3)c(=O)c2=O)CC1	-	-	-	-	20µM	-
Cc1oc2ncn(CC(C)C)c(=O)c2c1C(=O)NCCc1ccccc1	-	.	.	-	?	.
Cc1ccc(O)c(-c2cc(C(F)(F)F)[nH]n2)c1	-	?	-	?	18µM	-
O=C(c1ccc2c(=O)n3c(nc2c1)CCCCC3)N1CCN(c2cccc(Cl)c2)CC1	?	?	-	-	35.5µM	-
Cc1nn(Cc2c(Cl)cccc2Cl)c(C)c1NC(=O)c1cc(C(C)C)on1	-	-	3.2µM	-	-	-
Cc1ccc(Cl)c2sc(N3CCN(C(=O)C4CC4)CC3)nc12	?	-	.	-	14µM	.
Cc1ccc(N2C(=O)c3cccc([N+](=O)[O-])c3C2=O)cc1C	-	-	-	-	13µM	-
CNC(=O)NC1CCCCc2sccc21 (stereo unspecified)	-	-	-	-	-	-
Cc1ccccc1Nc1nc(N)nc(CSc2nnc(C)n2C)n1	-	-	-	-	-	-
Cc1cc(C)cc(NC(=O)COC(=O)CCC2CCCC2)c1	-	-	-	-	13µM	-
N#CCCCC#Cc1ccc2c(c1)COc1c3ccccc3nn1-2	-	?	10µM	-	?	-
Cn1ccc(NC(=O)Nc2ccc(Cl)cc2Cl)n1	-	-	-	-	14.1µM	-
COC(=O)c1sc(=S)sc1C(=O)OC	-	-	-	-	13µM	?
Cc1cccc(CSCCNC(=S)Nc2ccccc2)c1	.	-	-	-	16µM	-
Cc1ccc(OCC(=O)Nc2ccc(S(=O)(=O)N3CCCCC3)cc2)c([N+](=O)[O-])n1	-	-	-	-	-[0.397 µM]	-
CC(=O)C1=C(c2ccc(C)cc2)N(C(C)=O)n2c(nnc2C2CCCCC2)S1	-	-	.	-	-	.
COc1ccc(Cn2cnc3c4cc(F)ccc4n(C)c3c2=O)cc1	-	-	-	-	-	-
N#C/C(=C/c1ccc(N2CCCCC2)o1)c1cccc(F)c1	32µM	?	.	-	-	-
COc1ccc(C2C(C#N)=C(N)N(c3ccccc3)C3=C2C(=O)CCC3)cc1Cn1cc([N+](=O)[O-])cn1 (stereo unspecified)	25µM	-	-	-	-	-
O=C(CCc1c[nH]c2ccccc12)OCc1ccc(Br)cc1	-	-	-	-	13µM	-
O=C(N/N=C/c1ccc(OCc2ccccc2)cc1)c1cc[n+](Cc2ccccc2)cc1	-	-	-	-	20µM	-
SMILES	FUS suppressor	Chronic BCR inh	uPA generation	Abeta rescue	TDP43 rescue	aSyn rescue
CN(Cc1ccccc1)C(=O)CSc1c2c(nc3ccc(Cl)cc13)CCCC2	?	.	.	-	20µM	.
COCCN1C(=O)c2ccccc2C1c1nnnn1C(C)C (stereo unspecified)	-	.	.	-	-	-
C#CCOCCOCCOCCNc1nc(N2CCN(C(=O)CCCCCCCCCCNC(=O)Cn3cc(C[C@@H](C)O)nn3)CC2)nc(N2CCN(C(=O)CCCCCCCCCCNC(=O)[C@H](CCCN=C(N)N)n3cc(C[C@@H](C)CC)nn3)CC2)n1	11.2µM	?	?	-	-	-
CCCCn1c(CN2CCN(c3cccc(Cl)c3)CC2)nc2c1c(=O)n(C)c(=O)n2C	-	-	-	-	20µM	-
COc1ccc(-n2nc(C(=O)NCC(=O)N3CCCCCC3)c3ccccc3c2=O)cc1	-	-	-	-	-	-
CCN(c1ccccc1)S(=O)(=O)c1cc(C(=O)OC(C)C(=O)Nc2ccc3c(c2)OCCO3)ccc1C (stereo unspecified)	17.8µM	-	-	.	-	-
CCc1ccc(N=c2c([N+](=O)[O-])nn(-c3ccccc3)n2O)cc1	-	-	.	?	12.6µM	-
CCCCSc1ccc2nc(-c3ccc(C#N)cc3)cn2c1	-	-	-	-	11.2µM	-
COCCNC(=O)c1ccc(NC(=O)C2(c3ccccc3)CCCC2)cc1	-	-	-	-	-	-
COC(=O)N1C(=O)[C@](c2ccsc2)(C(C)C)N1C(=O)OC	-	?	?	-	20µM	-
O=C1c2ccsc2SCCN1Cc1ccc(Cl)cc1	-	-	-	-	22µM	-
COc1ccc(C/C(=N\O)c2ccc(OC)cc2)cc1	-	-	-	-	14.1µM	-
CC1(C(=O)Nc2ccc3c(c2)OCCO3)CCN1C(=O)C1(c2ccccc2)CC1 (stereo unspecified)	-	.	.	-	13µM	-
COc1cc(CC(=O)Nc2cccc(SC)c2)cc(OC)c1OC	-	-	-	-	-	-
O=C(O)CN1C(=O)CCS(=O)c2ccccc21 (stereo unspecified)	-	-	-	-	-	-
CCOc1ccc(-n2nc3ccc(N)cc3n2)cc1	-	-	10µM	-	-	-
O=C(CSc1ccc(F)cc1)N1CCC(c2nc3ccccc3s2)CC1	-	?	-	-	22.4µM	-
CCCCNC(=O)C1(C)CCN1C(=O)c1cccc(OC(F)(F)F)c1 (stereo unspecified)	-	.	.	-	-	-
O=c1c2ccccc2nc(-c2ccccc2)n1O	-	.	-	-	-	-
Clc1ccc(-c2nnc(C3CCCCC3)o2)cc1	-	?	-	-	11µM	-
O=C(c1ccc2c(Cl)c3c(nc2c1)CCCC3)N1CCN(c2ccc(F)cc2)CC1	-	-	?	-	15.8µM	-
CCOc1ccc2nc(SCC(=O)NNC(=O)c3ccco3)c(C)cc2c1	-	-	-	-	-	-
O=C1NC[C@H](c2ccccc2)OC(=O)[C@H](Cc2ccc(F)cc2)CC/C=C/C[C@H]1CC(=O)N(CCO)Cc1ccccc1	32µM	.	.	-	-	-
Cc1cc(S(=O)(=O)Nc2cccnc2)c(C)s1	-	-	-	-	-	-
O=C(O)c1ccc(N/N=C/c2cn(Cc3ccc(F)cc3)c3ccccc23)cc1	-	?	-	-	?	-
Oc1ccccc1-c1nc(NCC2CCCO2)c2ccccc2n1 (stereo unspecified)	-	?	-	-	11µM	-
COc1ccc(Nc2cc3n(c(=O)n2)CCc2cc(OC)c(OC)cc2-3)cc1	-	?	-	-	-	-
Fc1ccc(NCc2nnc(SCc3ccccc3)o2)cc1	-	-	-	-	?	-
C/C(=N\NC(=S)NCc1ccccc1)c1ccc(C#N)cc1	-	-	-	-	-	-
Brc1ccc(Nc2nc(-c3cccnc3)cs2)cc1	-	?	-	-	11µM	-

From PubChem
